# From the supplement of paper PMC10849652
# Targets with a hit are over-represented here; the source holds about 7,900 in all. About 0.6% of all pairs of compound and target were hits. Values without a mark were called inactive.
# Assays:
# Test in all cases: log2 fold change, soluble protein after heating vs DMSO (PISA); higher = thermal stabilisation; K562 cells, 10 uM, 30 min; active = over 0.2 and 3.5 SD of the protein, either way, in both replicates (recomputed)
# [1] = compound: C1=CC=C(C=C1)[C@H](COC2=CC3=C(C=C2)NC(=O)N3)NC(=O)C4=CC=CN(C4=O)CC5=CC(=C(C=C5)F)F
# Summary of the method: (§1)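 Thermal stability values are relative to control samples and come from duplicates. They are expressed as log2 fold changes. For measurement, K562 cells (2×10^6 cells/mL) received 10 μM compound for 30 min, and aliquots were heated for 3 min over 48°C-58°C, pooled, and extracted at 4°C in PBS with 0.5% NP-40. Soluble protein, the supernatant after 21,000xg for 90 min, was quantified by TMTpro 16plex LC-MS/MS with equalised channel sums.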
# [2] = compound: CC1=C(SC2=C1C(=N[C@H](C3=NN=C(N32)C)CC(=O)N)C4=CC=C(C=C4)Cl)C
# Summary of the method: as §1
# [3] = compound: CC1=C2C(=CC=C1)N=C(N(C2=O)C3=CC=CC=C3C)CN4C=NC5=C(N=CN=C54)N
# Summary of the method: as §1
# [4] = compound: Cc1sc2c(c1C)C(c1ccc(Cl)cc1)=N[C@@H](CC(=O)OC(C)(C)C)c1nnc(C)n1-2
# Summary of the method: as §1
# [5] = compound: c1ccc([C@@H]2C[C@H]2NC2CCNCC2)cc1
# Summary of the method: as §1
# Sequence of UniProt Q15910 (Q15910 whole entry, looked up): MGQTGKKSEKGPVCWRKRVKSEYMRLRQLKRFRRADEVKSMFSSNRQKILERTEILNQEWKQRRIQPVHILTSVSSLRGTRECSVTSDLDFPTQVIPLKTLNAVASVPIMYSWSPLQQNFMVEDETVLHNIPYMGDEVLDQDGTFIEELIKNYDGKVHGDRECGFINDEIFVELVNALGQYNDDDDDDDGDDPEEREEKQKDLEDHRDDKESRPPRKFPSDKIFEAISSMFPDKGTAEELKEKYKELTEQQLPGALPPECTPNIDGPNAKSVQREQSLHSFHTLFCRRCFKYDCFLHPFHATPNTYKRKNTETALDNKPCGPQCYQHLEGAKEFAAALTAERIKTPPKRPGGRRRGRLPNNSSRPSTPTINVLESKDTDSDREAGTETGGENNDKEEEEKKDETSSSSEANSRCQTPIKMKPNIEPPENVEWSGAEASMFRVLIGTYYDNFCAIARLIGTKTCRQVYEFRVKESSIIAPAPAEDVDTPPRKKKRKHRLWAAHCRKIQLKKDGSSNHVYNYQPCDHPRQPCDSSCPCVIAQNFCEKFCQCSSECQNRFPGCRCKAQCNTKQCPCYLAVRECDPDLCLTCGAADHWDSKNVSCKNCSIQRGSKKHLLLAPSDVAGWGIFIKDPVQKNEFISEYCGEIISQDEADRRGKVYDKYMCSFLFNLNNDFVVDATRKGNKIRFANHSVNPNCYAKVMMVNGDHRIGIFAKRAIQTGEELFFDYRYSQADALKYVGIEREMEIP
# Sequence of UniProt Q96DA6 (Q96DA6 whole entry, looked up): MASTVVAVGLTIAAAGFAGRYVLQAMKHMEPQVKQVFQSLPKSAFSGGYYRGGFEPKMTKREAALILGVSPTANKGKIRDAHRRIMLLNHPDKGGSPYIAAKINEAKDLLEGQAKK
# Sequence of UniProt P00374 (P00374 whole entry, looked up): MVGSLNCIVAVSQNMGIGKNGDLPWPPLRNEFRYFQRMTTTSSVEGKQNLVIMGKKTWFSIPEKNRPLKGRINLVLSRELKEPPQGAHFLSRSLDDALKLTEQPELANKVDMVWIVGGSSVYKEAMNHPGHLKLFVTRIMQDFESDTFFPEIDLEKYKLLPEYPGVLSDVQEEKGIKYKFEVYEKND
# Sequence of UniProt Q8N612 (Q8N612 whole entry, looked up): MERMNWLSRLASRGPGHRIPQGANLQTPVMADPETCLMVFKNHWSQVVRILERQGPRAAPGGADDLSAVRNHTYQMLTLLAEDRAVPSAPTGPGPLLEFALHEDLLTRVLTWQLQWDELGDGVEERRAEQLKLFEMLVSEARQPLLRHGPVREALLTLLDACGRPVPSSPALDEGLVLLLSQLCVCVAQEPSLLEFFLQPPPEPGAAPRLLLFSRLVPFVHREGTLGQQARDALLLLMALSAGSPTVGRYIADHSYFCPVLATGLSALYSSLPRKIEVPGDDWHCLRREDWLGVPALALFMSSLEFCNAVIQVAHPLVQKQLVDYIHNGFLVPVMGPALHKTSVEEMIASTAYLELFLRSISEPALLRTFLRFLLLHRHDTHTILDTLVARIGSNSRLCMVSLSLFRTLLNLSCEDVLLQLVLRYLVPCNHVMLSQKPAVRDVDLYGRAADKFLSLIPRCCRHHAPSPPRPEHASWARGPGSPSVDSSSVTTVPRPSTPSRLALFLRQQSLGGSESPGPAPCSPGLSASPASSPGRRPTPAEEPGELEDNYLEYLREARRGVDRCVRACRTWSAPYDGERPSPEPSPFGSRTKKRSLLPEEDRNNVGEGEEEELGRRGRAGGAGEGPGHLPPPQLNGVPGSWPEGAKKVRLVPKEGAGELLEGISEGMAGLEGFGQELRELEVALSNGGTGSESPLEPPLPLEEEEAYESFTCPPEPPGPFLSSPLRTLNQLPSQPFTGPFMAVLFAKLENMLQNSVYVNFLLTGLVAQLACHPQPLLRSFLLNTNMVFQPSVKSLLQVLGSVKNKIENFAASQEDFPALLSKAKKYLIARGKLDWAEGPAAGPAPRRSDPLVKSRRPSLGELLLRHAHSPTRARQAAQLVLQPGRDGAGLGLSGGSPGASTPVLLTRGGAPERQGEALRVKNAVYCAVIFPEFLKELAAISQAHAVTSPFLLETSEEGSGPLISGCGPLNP
# Sequence of UniProt Q9UBR2 (Q9UBR2 whole entry, looked up): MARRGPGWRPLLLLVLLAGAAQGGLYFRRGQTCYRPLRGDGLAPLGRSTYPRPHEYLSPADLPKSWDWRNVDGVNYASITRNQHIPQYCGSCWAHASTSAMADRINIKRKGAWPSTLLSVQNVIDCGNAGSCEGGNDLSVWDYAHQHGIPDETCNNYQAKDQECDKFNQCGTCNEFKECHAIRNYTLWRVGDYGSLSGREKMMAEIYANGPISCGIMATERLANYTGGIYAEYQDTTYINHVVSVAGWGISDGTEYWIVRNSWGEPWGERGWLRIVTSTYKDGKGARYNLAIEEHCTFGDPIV
# Sequence of UniProt Q13948 (Q13948 whole entry, looked up): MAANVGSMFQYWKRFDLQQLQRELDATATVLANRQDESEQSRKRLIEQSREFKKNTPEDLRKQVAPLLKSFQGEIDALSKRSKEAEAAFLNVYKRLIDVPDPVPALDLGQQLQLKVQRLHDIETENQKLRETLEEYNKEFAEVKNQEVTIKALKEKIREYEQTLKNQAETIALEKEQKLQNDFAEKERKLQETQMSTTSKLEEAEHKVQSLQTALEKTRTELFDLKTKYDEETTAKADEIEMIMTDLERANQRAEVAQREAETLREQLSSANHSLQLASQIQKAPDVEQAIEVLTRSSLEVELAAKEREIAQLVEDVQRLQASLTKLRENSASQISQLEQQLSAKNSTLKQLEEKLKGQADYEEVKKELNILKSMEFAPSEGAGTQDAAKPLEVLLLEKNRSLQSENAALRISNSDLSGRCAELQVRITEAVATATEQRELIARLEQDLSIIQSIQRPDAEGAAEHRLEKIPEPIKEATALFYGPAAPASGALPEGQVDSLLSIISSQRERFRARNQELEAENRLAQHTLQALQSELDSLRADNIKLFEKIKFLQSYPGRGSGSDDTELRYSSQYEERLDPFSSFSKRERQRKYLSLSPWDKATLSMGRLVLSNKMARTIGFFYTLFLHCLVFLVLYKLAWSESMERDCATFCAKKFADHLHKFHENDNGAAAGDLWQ
# Sequence of UniProt Q14118 (Q14118 whole entry, looked up): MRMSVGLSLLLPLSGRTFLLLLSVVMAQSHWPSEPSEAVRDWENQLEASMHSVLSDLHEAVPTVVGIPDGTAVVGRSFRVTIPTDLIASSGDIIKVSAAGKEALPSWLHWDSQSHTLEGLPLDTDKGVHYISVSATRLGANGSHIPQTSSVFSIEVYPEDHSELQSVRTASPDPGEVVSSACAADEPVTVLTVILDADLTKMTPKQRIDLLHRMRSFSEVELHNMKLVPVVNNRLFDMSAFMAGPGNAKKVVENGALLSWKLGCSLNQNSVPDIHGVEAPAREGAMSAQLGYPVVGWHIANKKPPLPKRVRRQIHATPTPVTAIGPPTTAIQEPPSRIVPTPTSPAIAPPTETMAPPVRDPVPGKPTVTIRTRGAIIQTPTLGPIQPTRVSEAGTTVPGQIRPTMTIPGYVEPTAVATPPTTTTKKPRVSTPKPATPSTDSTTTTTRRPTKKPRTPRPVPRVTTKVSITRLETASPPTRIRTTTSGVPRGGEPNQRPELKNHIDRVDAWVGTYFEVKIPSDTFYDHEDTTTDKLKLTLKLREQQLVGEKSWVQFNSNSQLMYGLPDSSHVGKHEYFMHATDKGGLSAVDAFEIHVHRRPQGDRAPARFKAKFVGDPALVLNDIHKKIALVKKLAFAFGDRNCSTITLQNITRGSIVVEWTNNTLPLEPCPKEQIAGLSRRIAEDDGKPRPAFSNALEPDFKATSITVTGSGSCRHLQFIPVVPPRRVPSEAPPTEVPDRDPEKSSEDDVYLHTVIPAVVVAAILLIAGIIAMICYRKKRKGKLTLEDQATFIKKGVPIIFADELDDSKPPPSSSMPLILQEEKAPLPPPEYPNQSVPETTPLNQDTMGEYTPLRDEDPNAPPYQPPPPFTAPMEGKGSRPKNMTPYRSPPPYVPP
# Sequence of UniProt Q9UPT5 (Q9UPT5 whole entry, looked up): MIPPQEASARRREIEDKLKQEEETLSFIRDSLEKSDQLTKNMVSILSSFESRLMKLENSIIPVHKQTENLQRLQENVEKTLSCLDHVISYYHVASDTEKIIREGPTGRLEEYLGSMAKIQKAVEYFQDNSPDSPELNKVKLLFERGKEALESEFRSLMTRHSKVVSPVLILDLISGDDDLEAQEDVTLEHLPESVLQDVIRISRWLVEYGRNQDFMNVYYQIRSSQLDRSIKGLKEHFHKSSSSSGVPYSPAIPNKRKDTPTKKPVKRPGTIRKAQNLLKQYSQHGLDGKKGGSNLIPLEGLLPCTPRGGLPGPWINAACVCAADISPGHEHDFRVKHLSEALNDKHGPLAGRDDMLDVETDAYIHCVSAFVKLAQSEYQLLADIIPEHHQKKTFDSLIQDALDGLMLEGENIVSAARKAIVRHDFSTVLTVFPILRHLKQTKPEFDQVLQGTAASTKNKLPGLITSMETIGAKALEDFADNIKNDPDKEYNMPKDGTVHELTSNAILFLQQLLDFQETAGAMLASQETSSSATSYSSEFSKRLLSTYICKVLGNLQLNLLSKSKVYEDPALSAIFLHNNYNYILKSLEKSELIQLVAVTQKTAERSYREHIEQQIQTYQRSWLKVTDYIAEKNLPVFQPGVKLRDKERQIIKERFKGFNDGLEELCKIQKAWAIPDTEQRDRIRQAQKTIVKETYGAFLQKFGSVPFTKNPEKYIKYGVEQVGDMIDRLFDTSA
# Sequence of UniProt Q9BU89 (Q9BU89 whole entry, looked up): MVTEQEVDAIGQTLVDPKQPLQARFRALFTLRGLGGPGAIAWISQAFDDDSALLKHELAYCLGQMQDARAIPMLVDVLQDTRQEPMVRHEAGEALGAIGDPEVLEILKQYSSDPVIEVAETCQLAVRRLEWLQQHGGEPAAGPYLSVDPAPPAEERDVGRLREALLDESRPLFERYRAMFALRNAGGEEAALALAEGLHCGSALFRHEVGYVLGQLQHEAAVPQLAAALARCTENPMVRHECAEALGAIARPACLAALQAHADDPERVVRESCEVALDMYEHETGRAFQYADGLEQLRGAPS
Target,log2 fold change [1],log2 fold change [2],log2 fold change [3],log2 fold change [4],log2 fold change [5]
EXOC4 (UniProt Q96A65),-0.05,0.052,0.015,0.081,-0.049
FAM160A2 isoform 2 (UniProt Q8N612),-0.027,-0.054,0.343,0.148,-0.344
ERCC2 (UniProt P18074),0,-0.025,-0.044,-0.104,0.05
FAM122A (UniProt Q96E09),0.008,-0.055,-0.022,0.158,0.083
DYNC1I2 isoform 5 (UniProt Q13409),0.019,0.021,-0.006,-0.033,-0.019
DNAJC19 (UniProt Q96DA6),0.025,0.021,0.05,0,-0.041
DENND10 (UniProt Q8TCE6),0.035,0.083,0.103,0.057,-0.008
ELOC (UniProt Q15369),0.024,0.151,0.132,-0.066,-0.07
DAG1 (UniProt Q14118),-0.068,0.074,0.072,0.016,0.049
DPYSL2 (UniProt Q16555),-0.012,0.072,0.093,0.01,0.014
DHCR7 (UniProt Q9UBM7),-0.061,0,0.093,-0.186,1.06 (active)
EXOC7 (UniProt Q9UPT5),-0.063,-0.001,0.035,0.07,-0.014
DNAAF2 (UniProt Q9NVR5),0.039,0.02,-0.013,-0.003,0.002
FADS3 (UniProt Q9Y5Q0),0.027,0.023,0.026,0.025,-0.007
DMAC1 (UniProt Q96GE9),0.058,-0.041,0.05,-0.085,0.023
DAB2 (UniProt P98082),-0.039,0.051,0.1,0.121,0.094
CUX1 isoform 2 (UniProt Q13948),-0.067,0.013,0,0,0.023
DHFR (UniProt P00374),-0.077,-0.014,0.083,0.058,0.396
DMXL1 (UniProt Q9Y485),-0.017,0.003,0.071,-0.016,-0.05
EXOSC10 (UniProt Q01780),0.162,0.184,0.284,0.03,-0.041
CTSZ (UniProt Q9UBR2),-0.003,0.009,0.032,0.039,-0.01
EZH2 isoform 2 (UniProt Q15910),0.023,-0.056,-0.14,0.016,-0.034
DHX16 (UniProt O60231),-0.024,0.007,0.059,-0.003,0.017
DOHH (UniProt Q9BU89),0.218,0.072,-0.062,0.031,-0.088
